mHTT-CaM PPI inh – inhibitors of human mutant huntingtin-calmodulin interaction; P42858; AlphaScreen His-mHTT/GST-CaM binding, luminescence; inhibition, % at 15 µM; 3.6% of 190,000 active; AID 1671202;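 also: 0% = both proteins with DMSO and 100% = one protein alone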
Pf apPOL inh – Pf-apPOL DNA polymerase inhibition | Recombinant Pf-apPOL, molecular beacon fluorescence, 1.5 h | inhibition, % at 10 µM | 0.25% of 210,000 active | AID 1794808
Starred values were filed as active, the others as inactive; ! = a repeat was not active. Sampled rows, rich in hits. Any-hit rate of the full collection: about 3.5%. Rule as the data show it: active = inhibition above about 50%; inactive = the rest.

`CCN1CCN(C(=O)c2csc(-c3ccc(N4CCCC4)nc3)n2)CC1` gave mHTT-CaM PPI inh -9 and Pf apPOL inh -2.
`CN=C1S/C(=C/c2ccc(OCc3ccccc3F)cc2)C(=O)N1C` gave mHTT-CaM PPI inh 2 and Pf apPOL inh 0.
`CNC(=O)CC1CCN(c2ccnc(NC)n2)CC1` gave mHTT-CaM PPI inh -2 and Pf apPOL inh 93*.
NS(=O)(=O)c1ccc(NC(=O)CC(CC(=O)O)c2ccccc2)cc1 (stereo not drawn) was read as Pf apPOL inh 4.
Screening O=C(c1ccco1)N1CCCC2(C1)Nc1ccccc1NC2=NC1CCCC1 (stereo not drawn) returned mHTT-CaM PPI inh 79* and Pf apPOL inh -1.
For COc1cc(CCN2C(=O)CCC2(C)C(=O)NCc2ccccc2)cc(OC)c1OC (stereo not drawn) the results were mHTT-CaM PPI inh -1 and Pf apPOL inh -2.
`O=[N+]([O-])C1=Cc2cc(Br)cc(Br)c2OC1c1ccc2c(c1)OCO2` (stereo not drawn) gave mHTT-CaM PPI inh 84* and Pf apPOL inh -5.
For CCC(C)n1c(=N)c(S(=O)(=O)c2ccc(C)cc2)cc2c(=O)n3ccccc3nc21 (stereo not drawn) the results were mHTT-CaM PPI inh -1 and Pf apPOL inh -6.
For N#Cc1c(N)nc(SCC(=O)c2ccc(Br)cc2)c(C#N)c1-c1ccc(O)cc1 the results were mHTT-CaM PPI inh 78*! and Pf apPOL inh -1.
For Oc1ccc(/C=C/c2nc(-c3ccccc3O)n(-c3ccccc3)n2)cc1 the results were mHTT-CaM PPI inh 92* and Pf apPOL inh 6.
`Cc1ccccc1Cn1nc(C)c(NC(=O)c2noc3c2CCCC3)c1C` gave mHTT-CaM PPI inh 15 and Pf apPOL inh -2.
COc1ccc(-c2nc3cccnc3n2C2CCN(C(=O)c3cccc(F)c3)C2)cc1 (stereo not drawn) was read as mHTT-CaM PPI inh 28 and Pf apPOL inh 3.
O=C(Nc1nc2ccc(Br)cc2s1)c1ccccc1F was read as mHTT-CaM PPI inh 3 and Pf apPOL inh -6.
`Oc1ccccc1C1CC(c2ccc3c(c2)OCO3)=NC(c2cccc(F)c2)N1` (stereo not drawn) gave mHTT-CaM PPI inh 4 and Pf apPOL inh -3.
CCCCC(=O)Nc1nnc2ccccn12 was read as mHTT-CaM PPI inh 8 and Pf apPOL inh -3.
Screening N#CC1=C(N)OC2=C(C(=O)CCC2)C1c1cc2c(cc1[N+](=O)[O-])OCO2 (stereo not drawn) returned mHTT-CaM PPI inh 90* and Pf apPOL inh 0.
CC1(C)CC(=O)C2=C(C1)N(c1ccccc1)C(N)=C(C#N)C2c1ccc(F)cc1 (stereo not drawn) was read as mHTT-CaM PPI inh -7 and Pf apPOL inh -9.
Screening CCOC(=O)N1CCN(C(=O)CSc2nc3[nH]ncc3c(=O)[nH]2)CC1 returned mHTT-CaM PPI inh -18 and Pf apPOL inh -4.
Screening N#Cc1c(SCc2ccc(Cl)nc2)nsc1SCc1ccc(Cl)nc1 returned mHTT-CaM PPI inh 1.
For O=C1Nc2ccc(Br)cc2/C1=C/c1ccc(Cl)cc1 the results were mHTT-CaM PPI inh 26 and Pf apPOL inh -6.
Screening CC(C)c1ccc(S(=O)(=O)NCCC2CCN(C(=O)c3ccccc3)CC2)cc1 returned mHTT-CaM PPI inh 51* and Pf apPOL inh -1.
`CCc1nc(-c2c(C)cc(C)nc2NC(=O)c2ccc(C)c(F)c2)no1` gave mHTT-CaM PPI inh 0 and Pf apPOL inh -5.
`COc1ccccc1-c1nc(C2CCN(C(=O)Cc3cccc4ccccc34)CC2)no1` gave mHTT-CaM PPI inh 9 and Pf apPOL inh -3.
Screening O=c1[nH][nH]c(=O)c2c(N=Cc3cc(Br)ccc3O)cccc12 returned mHTT-CaM PPI inh 3 and Pf apPOL inh -2.
`N#Cc1ccc(N=Cc2cc(I)cc(I)c2O)cc1` gave mHTT-CaM PPI inh 53* and Pf apPOL inh 0.
For CCc1nnc(SCC2=CC(=O)N3C=CC=CC3N2)nc1CC (stereo not drawn) the results were mHTT-CaM PPI inh 0 and Pf apPOL inh -2.
Screening COc1ccc(-c2nc3c(c(=O)[nH]2)CCN(C(=O)NCc2cccc(F)c2)C3)cc1 returned mHTT-CaM PPI inh -3 and Pf apPOL inh 2.
O=C(C1=CN(c2cccc(Cl)c2)c2ccccc2S1(=O)=O)N1CCOCC1 was read as mHTT-CaM PPI inh 0 and Pf apPOL inh 2.
Cc1cc(C)c(NC(=O)CN(C)S(=O)(=O)c2ccc3[nH]c4c(c3c2)CCCC4)c(C)c1 was read as mHTT-CaM PPI inh 38 and Pf apPOL inh -4.
For Cc1ccnc(NC(=O)c2ccc(C(C)C)cc2)c1 the results were mHTT-CaM PPI inh -13 and Pf apPOL inh -5.
For COc1ccccc1C(=O)N1CCCN(c2cc(-c3ccccc3)[nH]n2)CC1 the results were mHTT-CaM PPI inh 57* and Pf apPOL inh -2.
For O=C1OC(c2ccc(Br)cc2)=N/C1=C\c1cccc(I)c1 the results were mHTT-CaM PPI inh 3 and Pf apPOL inh -1.
Screening O=C(c1cc2c(s1)CN(C1CCCC1)C2)N1CCCCC1 returned mHTT-CaM PPI inh 13 and Pf apPOL inh 3.
COc1ccc(C2C(C(=O)c3ccco3)=C(O)C(=O)N2c2nnc(C)s2)cc1OC (stereo not drawn) was read as mHTT-CaM PPI inh 1 and Pf apPOL inh -4.
CCOc1ccc(NC(=O)c2ccc(I)o2)cc1 was read as mHTT-CaM PPI inh -5 and Pf apPOL inh -6.
For Cc1cccc(NC(c2cccc(C)n2)c2ccc3ccc(C)nc3c2O)n1 (stereo not drawn) the results were mHTT-CaM PPI inh 76* and Pf apPOL inh 1.
`COc1cc(OC)cc(C(=O)N2CC3CC(NS(=O)(=O)c4cccs4)C2C3)c1` (stereo not drawn) gave mHTT-CaM PPI inh -4 and Pf apPOL inh -8.
`Cc1oc2c3c(ccc2c(=O)c1-c1ccccc1)OCN(CC1CCCO1)C3` (stereo not drawn) gave mHTT-CaM PPI inh 0 and Pf apPOL inh 1.
For CC(NC(=O)NC(=O)c1ccccc1)c1ccccc1 (stereo not drawn) the results were mHTT-CaM PPI inh -1 and Pf apPOL inh 3.
CCC(C(=O)N1CCC(Cc2ccccc2)CC1)c1ccccc1 (stereo not drawn) was read as mHTT-CaM PPI inh 18 and Pf apPOL inh -4.
Screening FC(F)Oc1ccc(-c2cc3ccccn3c2)cc1 returned mHTT-CaM PPI inh 44 and Pf apPOL inh 0.
Screening Cc1nc(C2CCCN(Cc3ccc(F)cc3F)C2)no1 (stereo not drawn) returned mHTT-CaM PPI inh -2 and Pf apPOL inh 6.
Screening CCOC(=O)c1nc(N2CCCC2)c2oc3ccccc3c2n1 returned mHTT-CaM PPI inh 2 and Pf apPOL inh -4.
For O=C(CCSc1ccc(Cl)cc1)N1CCN(c2ccc(F)cc2)CC1 the results were mHTT-CaM PPI inh 15 and Pf apPOL inh -6.
`O=C(CSc1nc(-c2ccccc2)cn1-c1ccccc1F)Nc1ccccc1` gave mHTT-CaM PPI inh 54* and Pf apPOL inh 5.
Cc1ccc(-n2c(SCc3cccc([N+](=O)[O-])c3)nc3[nH]ncc3c2=O)cc1Cl was read as mHTT-CaM PPI inh 58* and Pf apPOL inh 0.
For O=C(Nc1ccc2c(c1)S(=O)(=O)c1cc(NC(=O)c3cccs3)ccc1-2)c1cccs1 the results were mHTT-CaM PPI inh 2 and Pf apPOL inh 0.
Screening CC1CCCN(S(=O)(=O)c2ccc(C(=O)Nc3nc(-c4ccccn4)cs3)cc2)C1 (stereo not drawn) returned mHTT-CaM PPI inh 100* and Pf apPOL inh -1.
For O=C(O)CC1SC(c2ccc3c(c2)OCO3)=NC1=O (stereo not drawn) the results were Pf apPOL inh 52*.
For CCC(=O)NC(c1ccc(OC)cc1)c1ccc2cccnc2c1O (stereo not drawn) the results were mHTT-CaM PPI inh 100* and Pf apPOL inh 4.
O=c1c2c(-c3ccccc3)csc2nc2c3ccccc3c(NCc3ccco3)nn12 was read as mHTT-CaM PPI inh 100* and Pf apPOL inh 1.
Screening CCC1CCCCN1C(=O)c1ccc2ncc3c(=O)n(-c4ccccc4)[nH]c3c2c1 (stereo not drawn) returned mHTT-CaM PPI inh 66* and Pf apPOL inh 0.

High-throughput results as filed in PubChem.
